Screening results: PubChem, National Center for Advancing Translational Sciences (NCATS)
Only some compounds are listed: those with a hit (about 19% of all), similar ones and a draw of the others.
IL1B secr inh: inflammasome signaling inhibition, IL-1 beta readout. activity change, % at 57.5 µM. THP-1 LPS/ATP IL-1B secretion, AlphaLISA, 16 h; active compounds read low. 4.7% of 360,000 active; in the data active = activity change below about -50%; inconclusive = mostly about -30% to -49%
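Secreted IL-1B measured by AlphaLISA bead assay after 16 h compound exposure of THP-1 cells; compounds (final up to 57.5 uM) added 1 h before LPS (250 ng/mL) and ATP (1.25 mM) stimulation; lower signal means less secretion.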
HT1080 IDH1KD tx: kills HT-1080 cells with IDH1 knockdown. HT-1080 IDH1 knockdown viability, ATP luminescence, 48 h. Potency, µM (top dose mostly 46.1 µM), most hits filed as cytotoxic. 2% of 360,000 active
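Using the IDH1-knockdown HT-1080 line run in the same batch and compound series as the NT line, viability after 48 h at 37 °C was determined by CellTiter-Glo luminescence and expressed as % activity.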
TDP1 cell CPT: DT40-hTDP1 cell growth loss with CPT; Potency, µM (highest dose often 46.2 µM), usual class: inhibitors; chicken DT40 Tdp1-/-;hTDP1 cells + 20 nM CPT, ATP luminescence, 48 h; 12% of 420,000 active; note: nearly all actives have a fitted effect of over 55% in size
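Chicken DT40 Tdp1-/- cells stably complemented with human TDP1 were seeded at 400 cells/well in medium containing 20 nM camptothecin, exposed to pin-transferred compounds, and grown at 37 °C for at least 48 hr. Viability was read as ATP luminescence.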
HT1080NT lethal: kills 2HG-producing HT-1080-NT fibrosarcoma cells | Potency, µM (series often up to 46.1 µM), usual class: cytotoxic | HT-1080-NT fibrosarcoma viability, CellTiter-Glo ATP luminescence, 48 h | 1.6% of 360,000 active;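 note: NT is the 2HG producing partner of a matched IDH1 knockdown line; nearly all actives have a fitted effect of over 55% in size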
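Fibrosarcoma NT cells, 750 per well in 5% FBS RPMI, were exposed to compound for 48 hours. Viability: CellTiter-Glo luminescence.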
TDP1 cell noCPT: qHTS for Inhibitors of human tyrosyl-DNA phosphodiesterase 1 (TDP1): qHTS in cells in absence of CPT; Potency, µM (titrated, usually from 46.2 µM), actives largely listed as inhibitors; AID 686978, 2013; 15% of 420,000 active; DT40 Tdp1-/- hTDP1 cells, no CPT, ATP luminescence, 48 h; note: nearly all actives have a fitted effect of over 55% in size
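A cellular qHTS used chicken DT40 cells lacking endogenous Tdp1 but carrying stably transfected human TDP1. Compounds were applied without camptothecin, and cell growth kinetics were judged by ATP-dependent luminescence after ≥48 hr.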
Of the large screens only hits and unclear results are named; the others gave an inactive call. Unless noted, calls come from the whole dose curve; as a rule, active = well fitted curve in the direction sought with a large enough effect; inconclusive = small, poorly fitted or top-dose-only effect, or another doubt; inactive = no such curve, though single readings can be large; an effect the other way counts as inactive or inconclusive.

NC(Cc1ccc(Cl)cc1)c1csc(Nc2ccc(C(=O)NCCCO)cn2)n1 (centres undefined)	HT1080 IDH1KD tx inconclusive, TDP1 cell CPT inconclusive, HT1080NT lethal 14.6µM, TDP1 cell noCPT inconclusive
O=S(=O)(c1ccc(F)cc1)N1CCN(c2ccccc2)CC1	IL1B secr inh inconclusive
O=C(NCCCCc1ccccc1)c1ccc(Br)cc1	TDP1 cell CPT inconclusive, TDP1 cell noCPT inconclusive
c1ccc(CNc2nc3ccccc3[nH]2)cc1	IL1B secr inh -60.5, TDP1 cell CPT inconclusive, HT1080NT lethal inconclusive, TDP1 cell noCPT 18.4µM
CCOc1cc(NC(=O)c2ccco2)c(OCC)cc1NC(=O)COc1ccccc1C	TDP1 cell CPT 4.6µM, TDP1 cell noCPT 4.1µM
Cc1ccccc1NC(=O)N1CCN(C/C=C/c2ccccc2)CC1	TDP1 cell CPT inconclusive, TDP1 cell noCPT inconclusive
CC(=O)c1cccc(Nc2cc(C)nc3c(C)cccc23)c1	IL1B secr inh -74.6, TDP1 cell noCPT inconclusive
CC(=O)[C@@H]1[C@@H](C(=O)c2ccccc2)[C@]2(C(=O)Nc3ccccc32)[C@H]2C=Cc3cc(F)ccc3N12	TDP1 cell CPT 23.1µM, TDP1 cell noCPT 18.4µM
COC(=O)c1cn([C@@H]2C[C@@H](C(=O)Nc3cccc(SC)c3)N(C3CCCCCC3)C2)nn1	none (no result: IL1B secr inh, HT1080 IDH1KD tx, HT1080NT lethal)
Cc1cc(C)cc(NC(=O)CSc2nc(-c3cccc(Cl)c3)nc3c2Cc2c(CO)cnc(C)c2O3)c1	none (no result: IL1B secr inh, HT1080 IDH1KD tx, HT1080NT lethal)
CCN(CC)S(=O)(=O)c1ccc(C)c(NC(=S)N2CCN(C/C=C/c3ccccc3)CC2)c1	TDP1 cell CPT inconclusive, TDP1 cell noCPT 12µM
Cc1cc2ccccc2n1CCNC(=O)C(C)C	none
COc1ccc(/C=N/NC(=O)c2ccn[nH]2)cc1COc1ccc(Cl)cc1Cl	IL1B secr inh -78.8, TDP1 cell CPT inconclusive, HT1080NT lethal inconclusive, TDP1 cell noCPT inconclusive
CCCCN(CCCNC(=O)c1cc(Nc2ccc(OC)cc2)nc2ccccc12)Cc1ccccc1	TDP1 cell CPT 21µM, TDP1 cell noCPT 16µM (no result: IL1B secr inh, HT1080 IDH1KD tx, HT1080NT lethal)
C[C@@H]1CC=C[C@H]2[C@H]1C(=O)N(Cc1ccccc1)[C@H]2c1ccc(C(F)(F)F)cc1	TDP1 cell CPT inconclusive, TDP1 cell noCPT 21µM
CCOC(=O)c1c(CNc2ccncc2)n(C)c2cc(Br)c(O)cc12	TDP1 cell CPT inconclusive, TDP1 cell noCPT inconclusive
COc1ccc(C(=O)C2CCCN(C(=O)c3ccnn3C)C2)c(C)c1 (centres undefined)	none
CC(C)(C)c1ccc(/C=C2/SC(N3CCCC3)=NC2=O)cc1	HT1080 IDH1KD tx 18.4µM, HT1080NT lethal 16.4µM, TDP1 cell noCPT inconclusive (no result: IL1B secr inh)
COC(=O)C1=C(C(=O)OC)[C@@H]2N(Cc3ccccc3)c3ccccc3[C@@]23C[C@@H](C(=O)OC)N=C3N1	none
Cc1ccc(C2=Nc3ccccc3N(CC(=O)Nc3cccc(F)c3)C(=O)C2)cc1C	TDP1 cell CPT inconclusive, TDP1 cell noCPT 18µM (no result: IL1B secr inh, HT1080 IDH1KD tx, HT1080NT lethal)
C=CCC(NCc1ccccc1)c1ccc(OC)cc1 (centres undefined)	TDP1 cell CPT inconclusive, TDP1 cell noCPT 25.9µM
O=C(O)c1ccc2c(=O)n3c(nc2c1)/C(=C/c1ccc(Cl)c(Cl)c1)CC3	none
CNC(=O)c1ccccc1Sc1ccc2c(/C=C/c3ccccn3)n[nH]c2c1	TDP1 cell CPT 4.2µM, TDP1 cell noCPT 2.7µM (no result: IL1B secr inh, HT1080 IDH1KD tx, HT1080NT lethal)
O=C(NCCc1ccc(F)cc1)C(=O)Nc1cc2c3c(c1)CC(=O)N3CCC2	TDP1 cell CPT inconclusive, TDP1 cell noCPT inconclusive
COC(=O)c1ccccc1COc1cccn2c(N(C)CC3CC3)c(C)nc12	HT1080 IDH1KD tx inconclusive, TDP1 cell CPT inconclusive, HT1080NT lethal inconclusive, TDP1 cell noCPT 18µM
COc1ccc(Cl)cc1N(CC(=O)NC(C(C)C)C(C)C)S(C)(=O)=O	TDP1 cell noCPT inconclusive
COc1cc(-c2noc(-c3ccc(NCCc4ccccc4)c([N+](=O)[O-])c3)n2)cc(OC)c1OC	TDP1 cell CPT 5.17µM, TDP1 cell noCPT 4.11µM (no result: IL1B secr inh, HT1080 IDH1KD tx, HT1080NT lethal)
C#CCCc1ccccc1/C=[N+](/C)[O-]	TDP1 cell CPT 23.1µM, TDP1 cell noCPT inconclusive
COc1ccc(NC(=O)C2(C)CCN2C(=O)c2ccc(C(C)(C)C)cc2)cc1OC (centres undefined)	HT1080 IDH1KD tx inconclusive, TDP1 cell CPT 13µM, TDP1 cell noCPT 10µM
Cc1cccc([C@@H]2[C@@H]3C(=O)N(Cc4ccccc4)C(=O)[C@@H]3[C@]3(C)C(=O)N(c4ccc(C(F)(F)F)cc4)C(=O)N23)c1	IL1B secr inh inconclusive, TDP1 cell CPT inconclusive, HT1080NT lethal inconclusive, TDP1 cell noCPT inconclusive
CC(=O)Nc1ccc(NC(=O)C(Cc2ccccc2)N2Cc3ccccc3C2=O)cc1 (centres undefined)	none (no result: IL1B secr inh, HT1080 IDH1KD tx, HT1080NT lethal)
COc1ccc(CCC(=O)N2CCN(c3cccc(C)c3C)CC2)cc1	TDP1 cell CPT inconclusive, TDP1 cell noCPT inconclusive
Cc1coc2c(C)c3oc(=O)c(CC(=O)NCc4ccccc4)c(C)c3cc12	TDP1 cell CPT 5.8µM, TDP1 cell noCPT 4.61µM (no result: IL1B secr inh, HT1080 IDH1KD tx, HT1080NT lethal)
CN1CCN(c2ccc(S(=O)(=O)N3CCCCC3)cc2NC(=O)Cc2ccc(Cl)cc2)CC1	TDP1 cell CPT inconclusive, TDP1 cell noCPT 23µM
CCOC(=O)C1CCCN(C(=O)c2cc3ccc(OC)cc3[nH]2)C1 (centres undefined)	TDP1 cell noCPT inconclusive
Cc1noc(C)c1COC(=O)[C@@H](NC(=O)c1ccccc1)C(C)C	none
Cc1csc(NC(=O)c2ccc3c(=O)n4c(nc3c2)CCCCC4)n1	TDP1 cell noCPT inconclusive
Cc1ccn(CC(=O)N/N=C/c2cc([N+](=O)[O-])ccc2O)n1	HT1080 IDH1KD tx inconclusive, TDP1 cell CPT inconclusive, TDP1 cell noCPT inconclusive
CC(C)C[C@@H](CN1CCC[C@@H]1CN1C(=O)C(=O)NC[C@@H]1Cc1ccccc1)N1C[C@H](Cc2ccc(O)cc2)N(CC2CCCCCC2)C(=O)C1=O	IL1B secr inh -72, HT1080 IDH1KD tx inconclusive, TDP1 cell CPT inconclusive, HT1080NT lethal inconclusive, TDP1 cell noCPT inconclusive
O=C(Cc1cccc2ccccc12)NCC(=O)Nc1ccccc1F	none
COc1ccc(CC2(CO)CCN(C(C)Cc3ccc(Cl)cc3)CC2)cc1 (centres undefined)	IL1B secr inh -67, HT1080 IDH1KD tx inconclusive, TDP1 cell CPT inconclusive, HT1080NT lethal inconclusive, TDP1 cell noCPT inconclusive
Cc1cc2ccccc2n1CCNC(=O)c1ccc(S(=O)(=O)N2CCCCC2)cc1	TDP1 cell noCPT inconclusive
Cc1ccc(CS(=O)Cc2ccc(C(=O)NCc3ccc4c(c3)OCO4)o2)cc1 (centres undefined)	TDP1 cell CPT inconclusive
COc1cccc(CN(C(=O)/C=C/c2ccco2)C2CCS(=O)(=O)C2)c1 (centres undefined)	none
CCOC(=O)c1c(CN(CC)CC)n(-c2ccccc2)c2ccc(O)cc12	IL1B secr inh -60, TDP1 cell CPT inconclusive, TDP1 cell noCPT inconclusive
